RORg inh = qHTS for inhibitors of ROR gamma transcriptional activity. Drosophila S2 Gal4-RORgamma UAS-luciferase reporter, 20 h. Potency, µM (top dose mostly 53.6 µM), without a hit: at the highest dose activity change, negative = inhibition, usual class: inhibitors. actives 5.4% (n = 310,000); also: % is scaled to controls: 0 for no effect and ±100 for the full control effect; nearly all actives have a fitted effect of over 60% in size
Target sequence (P51450 whole entry, looked up, the tested form may be a part): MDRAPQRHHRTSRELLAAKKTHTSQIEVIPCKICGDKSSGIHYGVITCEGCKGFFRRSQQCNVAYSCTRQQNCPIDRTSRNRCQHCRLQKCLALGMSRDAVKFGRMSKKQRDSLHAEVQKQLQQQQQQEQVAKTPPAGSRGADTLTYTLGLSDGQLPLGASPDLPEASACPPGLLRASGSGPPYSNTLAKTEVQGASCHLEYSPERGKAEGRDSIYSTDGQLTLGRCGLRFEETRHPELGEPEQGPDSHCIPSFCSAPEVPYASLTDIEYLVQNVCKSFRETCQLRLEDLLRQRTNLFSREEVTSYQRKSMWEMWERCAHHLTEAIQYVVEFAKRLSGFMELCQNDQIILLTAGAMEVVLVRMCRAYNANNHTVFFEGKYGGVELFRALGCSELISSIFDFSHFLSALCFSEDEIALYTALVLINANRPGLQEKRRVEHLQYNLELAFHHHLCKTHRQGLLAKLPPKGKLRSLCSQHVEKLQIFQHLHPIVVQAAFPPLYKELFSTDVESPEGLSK
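In this cell-based reporter format, copper sulfate (700 uM final) drives Gal4–ROR gamma fusion expression from a metallothionein promoter in Drosophila Schneider cells; compounds preincubated 1 hr, reporter read after 20 hr at ambient temperature.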
TGFb inhibitor = qHTS for Inhibitors of TGF-b. HepG2 CAGA-GFP TGF-b/SMAD3 reporter, GFP fluorescence, 18 h; TGF-beta stimulated, 500 pg/mL final. Potency, µM (doses to about 46.1 µM), for inactives: at the highest dose activity, negative = inhibition, most hits filed as inhibitors. actives 1.2% (n = 410,000); also: % is scaled to controls: 0 for no effect and ±100 for the full control effect; nearly all actives have a fitted effect of over 65% in size
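HEPG2 CAGA-GFP cells (1000/well, DMEM with 1% FBS) were pre-incubated 2 h at 37 degrees C, given compound by pin tool, then stimulated with TGF-beta at 500 pg/mL final for 18 h before per-cell GFP fluorescence imaging.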
HepG2 viability = qHTS for Inhibitors of TGF-b: Cytotox Counterscreen | HepG2 CAGA-GFP viability, ATP luminescence, 18 h | Potency, µM (titrated, usually from 46.1 µM), without a hit: top-dose activity change, negative = cytotoxicity, most hits filed as cytotoxic | actives 0.76% (n = 410,000)
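CellTiter-Glo luminescence gave cytotoxicity after 18 hours at 37 degrees C. The cells were HepG2 CAGA-GFP in 1% FBS DMEM, stimulated with 500 pg/mL TGF-beta after compound addition. %Activity was normalised to no-cell wells (complete cell-killing) and DMSO (no toxicity), and curves were fitted and classified.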
ATXN2 expr inh = Primary qHTS for Inhibitors of ATXN expression; HEK-293 ATXN2-luciferase reporter, luminescence, 24 h; Potency, µM (top dose mostly 57 µM), for the others: top-dose activity change, negative = inhibition, actives largely listed as inhibitors; actives 0.72% (n = 360,000); AID 1745845, 2022; also: % is scaled to controls: 0 for no effect and ±100 for the full control effect; nearly all actives have a fitted effect of over 55% in size
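qHTS (up to 57 uM final) was run with 24 h compound exposure of reporter cells at 37 °C. Each well was multiplexed: SteadyGlo luminescence measured ATXN2-luciferase expression after a fluorogenic Gly-Phe-AFC viability readout (25 uM final).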
VP16 counter = VP16 counterscreen qHTS for inhibitors of ROR gamma transcriptional activity. Drosophila S2 Gal4-VP16 UAS-luciferase, luminescence, 20 h. Potency, µM (series often up to 53.6 µM), inactives show at the top dose activity, negative = inhibition, usual class: inhibitors. actives 3.5% (n = 310,000). AID 2546, 2010;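 also: Gal4-VP16 expression switched on by copper sulfate through the metallothionein promoter; % is scaled to controls: 0 for no effect and ±100 for the full control effect; nearly all actives have a fitted effect of over 50% in size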
S2 tox = Viability Counterscreen for Primary qHTS for Inhibitors of ATXN expression; S2 cells (HEK-293 line with an ATXN2-luciferase reporter) viability, CellTiter-Fluor protease fluorescence, 24 h; Potency, µM (series often up to 56.7 µM), hits mostly cytotoxic; actives 0.49% (n = 400,000); also: nearly all actives have a fitted effect of over 40% in size
An asterisk follows results filed as active; i = inactive; ? = inconclusive; / = not tested or not shown; ! = repeats disagree; [ ] = another dose, or the depositor's remark. Shown are actives, neighbours in structure and some others; about 6.1% of the full set was active somewhere. Calls follow the shape of the dose curve; as a rule, active = well fitted curve in the direction sought with a large enough effect; inconclusive = small, poorly fitted or top-dose-only effect, or another doubt; inactive = no such curve, though single readings can be large; an effect the other way counts as inactive or inconclusive. Potency is read from the fitted curve at half-maximal effect.

SMILES	RORg inh	TGFb inhibitor	HepG2 viability	ATXN2 expr inh	VP16 counter	S2 tox
C/C(=N\Nc1ccc(S(N)(=O)=O)cc1[N+](=O)[O-])c1ccc2c(c1)OCO2	?	-23%	-19%	-6%	11µM*	i
CCSc1nnc(NC(=O)C(CC)(C(F)(F)F)C(F)(F)F)s1	10µM*	?	-29%	-28%	16µM*	i
COc1cc(OC)c2ccc(=O)oc2c1C(CC(=O)N1CCCC(C)C1)c1ccc2c(c1)OCO2 (configuration not stated)	-3%	-13%	0%	-6%	11%	?
CCN=c1scc(-c2ccco2)n1/N=C/c1ccc(OC)c(O)c1	-32%	0%	-34%	123%	30%	i
CCc1nn(CC(=O)NCCCOC)c(=O)c2cc3occc3n12	/	?	-17%	8%	/	i
O=C(Nc1nnc(C2CC2)o1)c1ccc(S(=O)(=O)N2CCCCC2)cc1	0.89µM*	?	-42%	-21%	0.56µM*	i
Cc1ccccc1OCCCCn1c(CCNC(=O)C(C)(C)C)nc2ccccc21	/	16µM*	-86%	?	/	?
CCOC(=O)C1=NN(C(=O)Cc2ccccc2)C(O)(c2ccc(Cl)cc2)C1 (configuration not stated)	5.6µM*	-8%	7%	1%	10µM*	i
CSc1ccccc1NC(=S)NC1CCCC1	6.3µM*	-24%	1%	-7%	7.1µM*	i
Cc1ccc(-c2cn(-c3ccccc3F)c(=S)[nH]2)cc1	1.8µM*	?	-24%	23%	7.1µM*	i
COc1cccc(C2CC(c3cccs3)=NN2C(=S)Nc2ccccc2)c1OC (configuration not stated)	8.9µM*	-12%	-3%	11%	2%	i
CN(C)c1ccc(NC(=S)N2CCN(c3ncc(C(F)(F)F)cc3Cl)CC2)cc1	10µM*	-2%	5%	-3%	?	i
COc1cc(NC(=O)c2ccc(F)cc2)ccc1NC(=O)c1cc2ccccc2o1	4%	0%	-23%	1%	2%	i
COc1ccc(Nc2cc(C(=O)NCCCN(C)Cc3ccccc3)c3ccccc3n2)cc1	/	?	-49%	/	/	/
Cc1cc(C)nc(Nc2n[nH]c(-c3ccccc3Br)n2)n1	14µM*	11%	-10%	13%	?	i
Nc1cc(=O)[nH]c(=S)n1-c1cccc(C(F)(F)F)c1	-40%	-5%	-11%	-4%	5%	i
O=C(O)c1cccc(NS(=O)(=O)/C=C/c2ccccc2)c1	3%	-4%	1%	4%	-6%	i
CCN1C(=O)c2ccccc2S(=O)c2ccc(C(=O)N3CCN(c4cccc(Cl)c4)CC3)cc21 (configuration not stated)	/	5%	-10%	-10%	/	i
COc1ccc(C(=O)NC(=S)Nc2ccccc2N2CCOCC2)cc1[N+](=O)[O-]	6.3µM*	0%	8%	4%	10µM*	i
COc1ccc(C2C=C(c3cccc(OC)c3)Nc3c(C(=O)Nc4ccccc4)cnn32)cc1 (configuration not stated)	/	1%	1%	?	/	i
Cc1ccc(SCc2[nH]nc3c2C(c2ccco2)C(C#N)=C(N)O3)cc1 (configuration not stated)	-79%	?	13µM*	-7%	?	i
Cc1cc(C)c(S(C)(=O)=O)c(NN)n1	2µM*	-20%	-19%	-2%	-22%	i
COC(=O)c1sc2cccc(F)c2c1S(=O)(=O)Nc1ccc(C)cc1Cl	/	1%	-4%	1%	/	i
CCN(CC)c1ccc(C=Nc2ccc(C)cc2C)c(O)c1	6%	-10%	3%	22%	-11%	i
O=c1oc2ccccc2cc1-c1cn2cccnc2n1	?	4%	-25%	/	?	/
SMILES	RORg inh	TGFb inhibitor	HepG2 viability	ATXN2 expr inh	VP16 counter	S2 tox
COc1ccccc1NS(=O)(=O)c1cc(NC(=O)c2ccc(Cl)nc2)ccc1Cl	16%	?	-26%	20µM*	20µM*	?
c1ccc(-c2cn(-c3ccccc3)c3ncnc(NCCCN4CCOCC4)c23)cc1	-17%	13%	-41%	/	-2%	i
Cc1ccc(C)c(Cn2c(=O)cc(C(F)(F)F)c3c(C)nn(C)c32)c1	/	4%	-14%	4%	/	i
CCCCN(CC)CCNC(=O)c1cc2c(=O)n(CC)c3ccccc3c2s1	5%	10%	13µM*!	-14%	-2%	i
CCn1c(CN2CCCCC2)nc2cc(NC(=O)c3cc(OC)c(OC)c(OC)c3)ccc21	/	0%	-38%	-12%	/	?
COc1ccccc1-c1cc(C(=O)NCc2ccccc2)c2c(-c3ccc(C)cc3)[nH]nc2n1	/	-38%	-51%	-23%	/	?
O=C(C[n+]1cccc2cc(Cl)ccc21)c1ccc(Br)cc1	/	?	-53%	/	/	/
Cc1cccc2cc(CN(C(=O)c3ccc(-c4ccc(F)cc4)cc3)C3CC3)c(N3CCC(O)CC3)nc12	/	/	/	/	/	i
Cc1ccc(NS(=O)(=O)c2ccc3c(c2)CCCN3C(=O)C2CCC2)c(C)c1	/	?	-41%	?	/	?
CC(C)Cn1cnc2c(N)nc3ccccc3c21	-9%	13%	-2%	22µM*!	-3%	i
Brc1ccc(N=Nc2ccc3ccccc3n2)cc1	0.11µM*	-5%	-32%	?	0.45µM*	i
COc1ccc2c(c1)C(=O)[C@H](OC(=O)NCc1ccc3c(c1)OCO3)[C@@H](c1ccc(OC)c(Br)c1)O2	-10%	/	/	/	3%	/
COc1cccc(N2CCN(C(=S)Nc3cc(C)cc(C)c3)CC2)c1	4µM*	0%	1%	-23%	-2%	i
CCCS(=O)(=O)c1ncc(Cl)c(C(=O)N2CCN(c3ccc(OC)cc3)CC2)n1	/	4µM*	4.5µM*	/	/	/
CCN(CC)c1ccc(CNc2nc3ccccc3n2CCN2CCOCC2)cc1	11µM*	?	-20%	?	-14%	i
CC(C)Cn1c(/C=N/Nc2nc3ccccc3[nH]2)nc2ccccc21	1.8µM*	?	-18%	4.5µM*	1.1µM*	?
CCOc1ccccc1CNC(=O)CCCn1nc(C)c2sc3ccccc3c2c1=O	/	34%	2%	/	/	/
